GPR151 ag – activators of human GPR151, primary screen, cell-based, PathHunter beta-arrestin, luminescence; G-protein coupled receptor 151 (Homo sapiens), Q8TDV0; PathHunter beta-arrestin GPR151 cells; AID 1508602, 2020; 650,000 compounds, 1% hits; activation, % at 11.2 µM; in the data active means activation above about 4.9%;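 further: 0% = median of compound wells and 100% = cells with positive control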
MITF inh – MITF inhibitors, primary screen, biochemical, AlphaScreen, human; Microphthalmia-associated transcription factor (Homo sapiens), O75030; AlphaScreen MITF homodimerization, bead proximity signal; inhibition, % at 2.6 µM; 650,000 compounds, 0.91% hits; in the data active means inhibition above about 50%;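 further: 0% = vehicle wells with protein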
TEAD-YAP inh – TEAD-YAP interaction inhibition, primary screen, TEAD-YAP interaction inhibitor project, luminescence, HEK-TIYL cells | TEAD-Gal4/YAP UAS-luciferase luminescence | 640,000 compounds, 1.4% hits | inhibition, % at 9.12 µM; in the data active means inhibition above about 32%;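 further: 0% = median of test compound wells and 100% = reference inhibitor wells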
FBW7 activator – FBW7 E3 ligase activators, primary screen, biochemical, AlphaScreen, human; normalized activity (activation), % at 26.1 µM; AlphaScreen FBW7–phospho-cyclin E peptide binding, activator screen; 650,000 compounds, 0.13% hits; AID 1259310, 2017; in the data active means normalized activity above about 1.9%;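 further: purified mutant Fbw7 with reduced substrate affinity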
Active calls of the source: *. The list is not random: actives were taken first. Their share in the collection is about 3.5%.

SMILES	GPR151 ag	MITF inh	TEAD-YAP inh	FBW7 activator
CCCOCc1cc(CN2CCN(C)CC2)c(O)c2ncccc12	-2	94*	7	-1
CC(C)c1ccc(C(=O)Nc2ccccc2C(N)=O)cc1	1	9	33*	0
COc1cc(C(=O)N/N=C/c2ccc(O)cc2O)cc(OC)c1OC	0	52*	55*	0
C=CCOc1ccc(C2/C(=C(/O)c3ccc(OCCC)cc3C)C(=O)C(=O)N2CCCN2CCOCC2)cc1 (centres undefined)	0	10	2	0
CNC(=O)c1ccccc1Nc1cc(Nc2ccc(N3CCC(N(C)C)C3)cc2OC)ncc1C#N (centres undefined)	-1	9	44*	0
COC(=O)CSc1nnc(-c2ccncc2)n1Cc1ccco1	0	-8	8	0
COc1cc(NC(=O)c2cncc(-c3cccc(C(C)=O)c3)c2)cc(OC)c1OC	-1	1	59*	0
O=C(Nc1cccc(O)c1)c1ccc(Oc2ccccc2)cc1	0	-1	93*	0
CC1CN(Cc2cc(Cl)c3cccnc3c2O)CC(C)O1 (centres undefined)	-1	56*	24	0
Cc1cccc(NC(=O)/C(C#N)=C\c2ccco2)c1	1	8	-62	0
COc1cc2c(c(OC)c1OC)-c1c(cc3c(c1OC)OCO3)CC(C)C(C)C2 (centres undefined)	0	-2	-3	0
CC(=O)c1cccc(-c2nc(NCCN3CCOCC3)c3ncn(-c4ccsc4)c3n2)c1	3	10	59*	0
CCCCOc1cccc(OCCCCN2CCN(C)CC2)c1	0	8	-2	0
OC1CCN(c2ncn(-c3ccc(Nc4nccc(-c5cc(F)cc(N6CCOCC6)c5)n4)cc3)n2)CC1	1	0	91*	0
CCOC(=O)c1sc2nc(SCC(=O)c3ccccc3)n(Cc3ccc(Cl)cc3)c(=O)c2c1C	-1	0	-9	0
Fc1ccc2c(c1)nc(NCc1ccncc1)c1nccn12	-1	1	49*	0
Cc1nc(N)sc1C(=O)N/N=C/c1c(F)cccc1Cl	-2	1	-10	0
Cc1ccc2c(c1)cc(CN(Cc1ccco1)C(=O)N(C)C)c1nnnn12	0	4	4	0
Cc1ccc(Nc2nc(N)c3ccccc3n2)cc1Cl	-5	-6	35*	0
CCNc1nc(NCC)nc(-n2nc(C)cc2C)n1	3	-2	53*	0
O=C(CCl)NC(C1CCCCC1=O)C(Cl)(Cl)Cl (centres undefined)	0	-17	42*	0
c1cncc(-c2nnc(SCc3nc4ccccc4[nH]3)o2)c1	-1	-6	44*	0
Cc1cc(Nc2ccccc2)nc(N2CCN(c3ccccn3)CC2)n1	3	6	13	0
CCOC(=O)C1CCCc2c1[nH]c1ccc(Cl)cc21 (centres undefined)	2	12	39*	1
Oc1ccc(/C=N/Nc2nc(Nc3ccccc3)nc(Nc3ccccc3)n2)c(O)c1	0	8	51*	0
SMILES	GPR151 ag	MITF inh	TEAD-YAP inh	FBW7 activator
CC(NC(=O)c1ccc(Cl)cc1)c1nnc(SCC(=O)NC2CCCCC2)n1C (centres undefined)	0	1	-1	0
COc1cccc(/C=N/NC(=O)c2ccncc2)c1O	1	61*	6	-1
C#CCn1c(=NC(=O)C2COc3ccccc3O2)sc2cc(OC)c(OC)cc21 (centres undefined)	1	8	35*	0
COC(=O)C1=C(NC(=O)c2ccccc2Cl)CCS1	0	7	3	0
CC(=O)NC1=NN(C(C)=O)C(C)(c2ccccc2)S1 (centres undefined)	-1	-4	61*	0
Oc1ccc(CCNc2nc(Nc3ccncn3)nc3c2ncn3-c2ccccc2)cc1	-2	12	43*	0
O=C(CC12CC3CC(CC(C3)C1)C2)NNC(=O)Nc1ccc2c(c1)OCO2	0	18	-11	0
CSc1ccc(CN2CCN(S(=O)(=O)c3ccc4ccccc4c3)CC2)cc1	1	1	1	0
O=C(Nc1ccc(F)cc1)c1ccc(F)c([N+](=O)[O-])c1	-2	4	59*	0
COc1ccc(C2=CC(c3cccc(OC)c3)n3ncnc3N2)cc1 (centres undefined)	2	2	43*	0
O=C(c1ccc(F)cc1)n1nc(-c2cccnc2)nc1NCc1ccco1	-2	0	-5	0
NS(=O)(=O)c1ccc2c(c1)C1C=CCC1C(C(=O)O)N2 (centres undefined)	-1	72*	5	0
Cc1ccc(/C=N/NC(=O)CNc2cccc(C)c2)cc1	2	5	38*	0
CCOC(=O)C1=C(c2ccccc2)NC(=S)NC1c1cc(OC)ccc1OC (centres undefined)	-1	20	-1	1
CNC(=O)c1ccccc1Nc1cc(NC(=O)C2CCc3ccccc32)ncc1C(F)(F)F (centres undefined)	-2	16	79*	0
Cc1nn(-c2nc3ccccc3[nH]2)c(=O)c2ccccc12	-9	2	97*	0
COc1ccc(C2(C(=O)NC(C)c3nc(-c4ccncc4)n[nH]3)CC2)cc1 (centres undefined)	0	-4	64*	0
Cc1nc2cc(-c3ccc(Cl)cc3)nn2c(C)c1CCC(=O)O	1	13	44*	0
CCOC(=O)c1c(C)n(CCc2ccccc2)c2ccc(OC)cc12	0	8	5	0
CC1(C)CC(=O)C2=C(C1)NC1=C(C(=O)c3ccccc31)C2c1ccc(O)c(O)c1 (centres undefined)	1	14	-8	0
COCCN=C1NN=C(c2ccc(C)cc2)CS1	1	-1	-25	0
c1ccc(-n2cnc3c(Nc4ccc(N5CCOCC5)cc4)nc(Nc4ccccn4)nc32)cc1	0	2	58*	0
CCOC(=O)c1c2c(n3ccc(-c4ccncc4)cc13)C(=O)c1ccccc1C2=O	0	-8	-5	0
CCN(CC)C(=O)C1CCCN(c2nc(NCCN3CCOCC3)c3ncn(C4CCCCC4)c3n2)C1 (centres undefined)	-3	11	38*	0
O=C(c1cc(COc2ccc3ncccc3c2)on1)N1CCCC(OCc2ccccn2)C1 (centres undefined)	2	6	39*	0
COc1cc(C2C=C(c3cccc(NC(C)=O)c3)Nc3ncnn32)cc(OC)c1OC (centres undefined)	1	1	52*	0
COc1ccc(-c2cc(-c3ccccc3)nc(SC3CC(=O)N(c4ccc(C)cc4)C3=O)c2C#N)cc1 (centres undefined)	-1	8	9	0

High-throughput results from PubChem BioAssay.
